These results are taken from article PMC5540273 (PLoS ONE, 2017).

Common to all, as to conditions: concentration: 1 μM,replicates: in singlicate; n = 1
The subject of assay [1] is RPS6KA4(Kin.Dom.1-N-terminal).
Assay [2] relates to RPS6KA4(Kin.Dom.2-C-terminal).
The subject of assay [3] is RPS6KA5(Kin.Dom.1-N-terminal).
Assay [4] concerns RPS6KA5(Kin.Dom.2-C-terminal).
Assay [5] concerns T1, RSK1(Kin.Dom.1-N-terminal).
T1 construct: gene RPS6KA1

The subject of assay [6] is T2, RSK1(Kin.Dom.2-C-terminal).
T2 construct: gene RPS6KA1

Assay [7] deals with T3, RSK2(Kin.Dom.1-N-terminal).
T3 construct: gene RPS6KA3

The test system of assay [8] is T4, RSK2(Kin.Dom.2-C-terminal).
T4 construct: gene RPS6KA3

The test system of assay [9] is T5, RSK3(Kin.Dom.1-N-terminal).
T5 construct: gene RPS6KA2

For assay [10], the system named is T6, RSK3(Kin.Dom.2-C-terminal).
T6 construct: gene RPS6KA2

Structures are written as SMILES.
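Also: KINOMEscan kinase panel screen.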

`COc1cc2c(Nc3ccc(NC(=O)c4ccccc4)cc3)ncnc2cc1OCCCN1CCOCC1` [GSK301329]: the “%Inh” value is listed as 20% in assay [1]; 0% in [2]; 0% in [3]; 0% in assay [4]; 11% in [5]; 0% in assay [6]. Besides, the “%Inh” value in [7] amounted to 0%; in [8], 1%; in [9], 0%; in assay [10], 0%.

Regarding `CCCC(=O)Nc1n[nH]c2ncccc12` [SB-601436], the “%Inh” value worked out at 3% in assay [1]; 3% in [2]; 0% in assay [3]; 0% in assay [4]; 0% in assay [5]; 0% in assay [6]. For the same compound, the “%Inh” value in assay [7] was 19%; in assay [8] it was 0%; in assay [9], 0%; in [10] it was 0%.

For the compound `CN(c1ccccc1CNc1nc(Nc2ccc3c(c2)CC(=O)N3)ncc1C(F)(F)F)S(C)(=O)=O`, the “%Inh” value in assay [1] is listed as 89%; in assay [2] it was 46%; in assay [3], 71%; in assay [4] it was 14%; in assay [5], 86%; in assay [6] it was 0%. The “%Inh” value worked out at 89% in assay [7], 0% in assay [8], 91.1% in assay [9] and 7% in [10].

`Cn1cc(-c2cccc3c(N)c(C(N)=O)nnc23)cn1`: the “%Inh” value worked out at 53% in assay [1]; 30% in assay [2]; 21% in assay [3]; 13% in [4]; 0% in assay [5]; 0% in assay [6]. In addition, the “%Inh” value came out at 23% in assay [7], 44% in [8], 21% in assay [9] and 0% in [10].

Regarding `CN(c1cccc(CNc2nc(Nc3ccc4c(c3)CC(=O)N4)ncc2C(F)(F)F)c1)S(C)(=O)=O`, the “%Inh” value in assay [1] came to 48%; in [2] it was 3%; in [3], 12%; in assay [4], 20%; in assay [5], 67%; in assay [6] it was 13%. Besides, the “%Inh” value in assay [7] was 87%; in [8], 23%; in assay [9], 78%; in assay [10], 27%.

Take `Cc1ccc(C(=O)Nc2ccc(Oc3ccc4nc(NC(=O)C5CC5)cn4c3)c(F)c2)c(=O)n1-c1ccccc1`: the “%Inh” value in assay [1] worked out at 22%; in assay [2] it was 0%; in assay [3], 0%; in [4], 0%; in assay [5], 0%; in [6], 0%. For the same compound, the “%Inh” value is 0% in assay [7], 37% in [8], 22% in [9] and 2% in assay [10].

As for `COC(=O)c1cccc(NC(=O)NC2CCN(c3ccnc(Nc4cc(OC)c(OC)c(OC)c4)n3)C2)c1` (centres unmarked) [GSK1379767], the “%Inh” value was 0% in [1]; 0% in assay [2]; 0% in assay [3]; 30% in assay [4]; 21% in [5]; 5% in assay [6]. The “%Inh” value is 7% in assay [7], 1% in [8], 9% in assay [9] and 29% in assay [10].

On to `O=c1[nH]cc(-c2ccc(O)cc2)c2sc(-c3ccncc3)cc12` [GSK1033723], for which the “%Inh” value was determined as 0% in [1]; 0% in [2]; 4% in assay [3]; 21% in [4]; 10% in assay [5]; 0% in assay [6]. Moreover, the “%Inh” value in [7] was 0%; in assay [8], 23%; in assay [9], 0%; in assay [10], 3%.

On to `Cc1ccc(Nc2ccnc(Nc3ccc4c(c3)CS(=O)(=O)C4)n2)cc1O.Cl` [GW579362], for which the “%Inh” value in assay [1] is 15%; in [2], 0%; in assay [3], 0%; in assay [4], 18%; in assay [5], 20%; in assay [6], 7%. Besides, the “%Inh” value in assay [7] is on record as 0%; in assay [8], 55%; in [9], 47%; in [10] it was 11%.

`Cc1ccc(CC(=O)N2CCc3cc(-c4cn(C)c5ncnc(N)c45)ccc32)cc1` [GSK2634758]: the “%Inh” value is given as 16% in [1]; 0% in assay [2]; 3% in [3]; 0% in assay [4]; 9% in assay [5]; 4% in assay [6]. For the same compound, the “%Inh” value in [7] was determined as 0%; in assay [8], 4%; in assay [9] it was 7%; in assay [10], 0%.

Turning to `N#Cc1cccc(C(=O)NC2CCN(c3ccnc(Nc4ccc(F)cc4)n3)C2)c1` (centres unmarked) [GSK1379708], the “%Inh” value in assay [1] is given as 0%; in assay [2] it was 0%; in assay [3], 0%; in [4], 0%; in assay [5], 15%; in [6] it was 0%. Also, the “%Inh” value in assay [7], in assay [8], in assay [9] and in assay [10] was 0% throughout.

As for `O=C(Nc1cccc(Oc2ccc3nccn3n2)c1)Nc1cccc(C(F)(F)F)c1`, the “%Inh” value in [1] is recorded as 24%; in assay [2] it was 0%; in assay [3], 0%; in assay [4] it was 0%; in assay [5], 0%; in [6], 9%. Also, the “%Inh” value in assay [7] is 8%; in assay [8] it was 25%; in assay [9] it was 0%; in [10] it was 0%.

Take `Cn1ccc2ncnc(Oc3ccc(NC(=O)Nc4cccc(C(F)(F)F)c4)c(Cl)c3)c21`: the “%Inh” value in assay [1] is 2%; in [2] it was 0%; in assay [3], 0%; in assay [4] it was 2%; in assay [5] it was 0%; in [6], 86%. Moreover, the “%Inh” value in [7] came out at 13%; in [8], 16%; in [9], 0%; in assay [10], 27%.

For `NC(=O)Nc1sc(-c2ccc(F)cc2)cc1C(N)=O` [GW789449], the “%Inh” value is 46% in [1]; 7% in assay [2]; 0% in assay [3]; 0% in assay [4]; 54% in assay [5]; 33% in assay [6]. Besides, the “%Inh” value in [7] amounted to 68%; in assay [8] it was 45%; in assay [9], 21%; in assay [10] it was 7%.

As to `O=C(Nc1cccc(C(F)(F)F)c1)c1cccc(Oc2ccc3nccn3n2)c1`, the “%Inh” value in assay [1] is listed as 9%; in assay [2] it was 0%; in assay [3] it was 8%; in [4], 0%; in assay [5] it was 25%; in assay [6], 0%. For the same compound, the “%Inh” value in assay [7] is 10%; in assay [8] it was 48%; in assay [9], 23%; in assay [10] it was 68%.

For the compound `COc1cccc(OC)c1C(=O)Nc1cccc(-c2nn3ccccc3c2-c2ccnc(Nc3cccc(F)c3)n2)c1` [GSK361065], the “%Inh” value in [1] is on record as 8%; in assay [2], 14%; in assay [3], 0%; in assay [4], 0%; in [5], 36%; in assay [6], 0%. In addition, the “%Inh” value stood at 0% in [7], 13% in [8], 6% in [9] and 15% in [10].

For the compound `CN(c1ccc2c(c1)nc(NCc1ccc(F)cc1)n2C)c1ccnc(Nc2ccc(CS(C)(=O)=O)cc2)n1.Cl` [GW813244], the “%Inh” value in assay [1] was found to be 12%; in [2], 0%; in [3], 0%; in assay [4], 4%; in assay [5] it was 0%; in [6], 32%. In addition, the “%Inh” value came to 31% in assay [7], 0% in assay [8], 9% in assay [9] and 28% in assay [10].
